Reference: PubChem BioAssay (Tox21)
“And” between values parts separate entries of the source, which are not always exact repeats. Equal values may be shown once. Inconclusive results are not listed. Unmarked numbers belong to inactive results. The source made the active and inactive calls. The call rests on the fitted dose curve; in most records, active means well fitted inhibition curve with a large enough effect in the signal ratio in the repeat runs; inconclusive means weak or mixed curves, or effect the other way; inactive means flat fitted curve, though single readings scatter; the % refers to the signal ratio.

Assay: qHTS assay for small molecule disruptors of the mitochondrial membrane potential (AID 720635)
Settings: HepG2 mitochondrial membrane potential, Mito-MPS dye ratio; series mostly up to 83.2 µM; ratio activity, negative = MMP loss: at the top concentration
Description: U.S. Tox21 Program National Center for Advancing Translational Sciences [NCATS] NIH Chemical Genomics Center [NCGC] U.S. Environmental Protection Agency [EPA] National Institutes of Environmental Health Sciences [NIEHS] National Toxicology Program [NTP] U.S. Food and Drug Administration [FDA] Tox21 Assay Overview: Mitochondrial membrane potential (MMP), one of the parameters for mitochondrial function, is generated by mitochondrial electron transport chain that creates an electrochemical gradient by a series of redox reactions. This gradient drives the synthesis of ATP, a crucial molecule for various cellular processes. Measuring MMP in living cells is commonly used to assess the effect of chemicals on mitochondrial function. […] The dye accumulates in the mitochondria of healthy cells as aggregates, with red fluorescence. The mitochondrial potential collapses and the dye can no longer accumulate in the mitochondria and remains in the cytoplasm in monomers, with green fluorescence.
Tox21 Assay Protocol Summary: 2,000 HepG2 cells in 5 uL/well were dispensed into black, clear-bottom 1536-well plates using a Multidrop Combi (Thermo Scientific) dispenser. The assay plates were incubated overnight at 37C to allow cells to attach to the wells, followed by the transfer of 23 nL compound or DMSO vehicle by a pin tool (Kalypsys). The plates were incubated for 1 hr at 37C and 5% CO2, followed by the addition of 5 uL of 2X Mito-MPS dye (BD Biosciences) into each well using Flying Reagent Dispenser (Aurora Discovery) and then following 30 min incubation at 37C. Fluorescence intensity (490nm excitation and 535nm emission for monomers; and 540nm excitation and 590nm emissions for aggregates) was measured using an Envision plate reader.
On the % scale 0 is the no-effect control and ±100 the full control effect; potency means the concentration at half of the fitted maximal effect.

Structure (SMILES) | ratio activity, negative = MMP loss | Potency
C[C@@H]1[C@H]2Cc3ccc(O)cc3[C@]1(C)CCN2C | 11.4% [at 95.3 µM] | 
CCCCNCC(O)c1ccc(O)cc1 (stereo not given) | 16.8% | 
Cc1cccc(C(C)c2cnc[nH]2)c1C (stereo not given) | -4.91% | 
COc1ccc2c(c1)C13CCCC[C@@H]1C(C2)N(C)CC3 (stereo not given in full) | 17.6% | 
CC1(C)[C@H](C=C(Cl)Cl)[C@H]1C(=O)OCc1c(F)c(F)cc(F)c1F |  | 22.1 µM (active)
CCNCC(O)c1cccc(O)c1 (stereo not given) | -7.97% [at 39.1 µM] | 
N#CC1(N2CCCCC2)CCCCC1 | 12% | 
CCCCCc1cc(O)c2c(c1)OC(C)(C)c1ccc(C)cc1-2 |  | 1.68 µM (active)
CC(=O)[C@@]1(O)CC[C@H]2[C@@H]3CCC4=CC(=O)CC[C@]4(C)C3(F)[C@@H](O)C[C@@]21C (stereo not given in full) | 8.57% | 
C=CCN1CC[C@]23c4c5ccc(O)c4O[C@H]2[C@@H](O)C=C[C@H]3[C@H]1C5 | 7.42% | 
CN1[C@H]2CC[C@@H]1[C@@H](C(=O)O)[C@@H](OC(=O)c1ccccc1)C2 |  | inactive
CCCC(C)(COC(N)=O)COC(=O)NC1CC1 (stereo not given) | -9.29% | 
CN[C@@H](C)Cc1ccccc1 | 8.83% | 
CC(Cc1ccccc1)NC=O (stereo not given) | -3.14% | 
NC1=NC(=O)N2CC12 (stereo not given) | -4.4% | 
COc1ccc2c3c1O[C@H]1[C@@H](O)C=C[C@H]4[C@@H](C2)NCC[C@@]341 |  | inactive
CNC(=O)Oc1ccccc1C(=O)Nc1ccccc1 |  | 5.96 µM (active)
CCOC(=O)C(O)(c1ccc(Cl)cc1)c1ccc(Cl)cc1 |  | 4.37 µM (active) and 24.3 µM (active)
NC(=O)CN1CC(O)CC1=O (stereo not given) | 10.3% | 
COc1ccc(C(c2ccc(OC)cc2)C(Cl)(Cl)Cl)cc1 |  | 13.7 µM (active)

Structure (SMILES) | ratio activity, negative = MMP loss | Potency
CCC(N)Cc1c[nH]c2ccccc12 (stereo not given) |  | 21.1 µM (active)
[S]=[Sb](=[S])[S][Sb](=[S])=[S] | 11.7% | 
CC(C)C[C@H](CN)CC(=O)O | 11.5% | 
CN(C)[C@H](Cc1ccccc1)c1ccccc1 | 6.76% | 
CCOC(=O)C1(c2ccccc2)CCCN(C)CC1 (stereo not given) | 9.7% | 
[H+].[H+].[Hg+2].[O-]B([O-])[O-].[c-]1ccccc1 |  | 13.9 µM (active)
O=C1CCCCC1CN1CCCCC1 (stereo not given) | -13.5% | 
O=C1Nc2ccc(Cl)cc2C(c2ccccc2Cl)=NC1O (stereo not given) | -14.7% | 
C[N+]1([O-])[C@@H]2CC[C@H]1CC(OC(=O)C(CO)c1ccccc1)C2 (stereo not given in full) |  | inactive
CC(C)C[C@H]1C(=O)N2CCC[C@H]2[C@]2(O)O[C@](NC(=O)[C@@H]3C[C@@H]4c5cccc6[nH]cc(c56)C[C@H]4N(C)C3)(C(C)C)C(=O)N12 | -4.59% | 
O=C1CCO1 | 15% | 
Oc1c(Cl)cc(Cl)cc1Cl |  | 17 µM (active) and 48.6 µM (active)
CCON=O | -16.2% | 
COC(=O)[C@H]1[C@@H](OC(=O)c2ccccc2)C[C@@H]2CC[C@H]1N2C | -14.9% | 
O=[N+]([O-])c1cc(I)c(O)c(I)c1 |  | 13.3 µM (active)
CN(C)CCCCCCN(C)C (tested in a mixture with another compound) | 18.2% | 
CCN(CC)CCO[C@H]1CC[C@@]2(C)C(=CC[C@@H]3[C@@H]2CC[C@]2(C)C(=O)CC[C@@H]32)C1 | -22.6% | 
CCC1(CC)C(=O)NC(=O)N(C)C1=O | 19.9% | 
C[C@@H]1[C@@H]2Cc3ccc(O)cc3[C@@]1(C)CCN2CC1CC1 | 12.7% | 
O=c1ccc2cc(O[C@@H]3O[C@H](CO)[C@@H](O)[C@H](O)[C@H]3O)c(O)cc2o1 | 11.6% [at 39.1 µM] | 
